# Nrf2 ARE act = activates Nrf2 signaling | 410,000 tested, 0.31% active | Potency, µM (highest dose often 46.1 µM), for inactives: top-dose activation, hits mostly activators | AREc32 ARE-luciferase reporter (MCF7-derived line), luminescence, 24 h; also: % of control where 0% means no effect; nearly all actives have a fitted effect of over 65% in size
#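 Quantitative high-throughput format: AREc32 reporter cells, 1000 per well, received compound by pin transfer and were incubated 24 hr at 37 deg C, 5% CO2, before Steady-Glo luminescence detection.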
# HepG2 viability = kills HepG2 cells in TGF-b inhibitor counter-screen; 410,000 tested, 0.76% active; HepG2 CAGA-GFP viability, ATP luminescence, 18 h; AID 588856; Potency, µM (highest dose often 46.1 µM), without a hit: at the top dose activity change, negative = cytotoxicity, usual class: cytotoxic
#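 CellTiter-Glo luminescence gave cytotoxicity after 18 hours at 37 degrees C. The cells were HepG2 CAGA-GFP in 1% FBS DMEM, stimulated with 500 pg/mL TGF-beta after compound addition. %Activity was normalised to no-cell wells (complete cell-killing) and DMSO (no toxicity), and curves were fitted and classified.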
# Nrf2 inh = inhibitors of Nrf2 signaling | A549 ARE-Fluc reporter, luciferase luminescence, 18-24 h | Potency, µM (top dose mostly 46 µM), inactives show top-dose activity change, negative = inhibition, actives largely listed as inhibitors | 360,000 tested, 2.1% active; also: % is scaled to controls: 0 for no effect and ±100 for the full control effect; nearly all actives have a fitted effect of over 60% in size
#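 Nrf2 activity is the BugLite luminescence, read 15 min after reagent at room temperature, following CellTiter-Fluor cytotoxicity readout (30 min, 37C). Compound titrations were applied for 18-24 h to 5000 A549 ARE_Fluc cells/well in 5% FBS OPTI-MEM.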
# A549 viability = kills or reduces viability of A549 cells in Nrf2 counter-screen | 390,000 tested, 0.16% active | Potency, µM (doses to about 46 µM), without a hit: top-dose activity change, negative = cytotoxicity, usual class: inhibitors | A549 ARE-Fluc cells, CellTiter-Fluor viability, 18-24 h; also: % is scaled to controls: 0 for no effect and ±100 for the full control effect
#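 A549 ARE_Fluc cells in 5% FBS OPTI-MEM were exposed to compounds in concentration-response for 18-24 h at 37 deg C. Viability was read by CellTiter-Fluor fluorescence (Ex 405/Em 525) after 30 min, before the luciferase read.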
# TGFb SMAD3 inh = blocks TGF-b signaling | HepG2 CAGA-GFP TGF-b/SMAD3 reporter, GFP fluorescence, 18 h; TGF-beta stimulated, 500 pg/mL final | Potency, µM (doses to about 46.1 µM), without a hit: at the top dose activity, negative = inhibition, hits mostly inhibitors | 410,000 tested, 1.2% active | AID 588855; also: % is scaled to controls: 0 for no effect and ±100 for the full control effect; nearly all actives have a fitted effect of over 65% in size
#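 TGF-beta reporter screen: HEPG2 CAGA-GFP, 1% FBS, 500 pg/mL TGF-beta final, 18 h; per-cell GFP summed per well; curves fitted and categorized by class.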
# Numbers without * were called inactive; u = inconclusive; x = no result shown; [ ] = another dose, or the depositor's remark. A selection: hits, their analogues and other compounds. The true share with any hit is near 3.6%. Calls follow the shape of the dose curve; as a rule, active = well fitted curve in the direction sought with a large enough effect; inconclusive = small, poorly fitted or top-dose-only effect, or another doubt; inactive = no such curve, though single readings can be large; an effect the other way counts as inactive or inconclusive. Potency is read from the fitted curve at half-maximal effect.
SMILES,Nrf2 ARE act,HepG2 viability,Nrf2 inh,A549 viability,TGFb SMAD3 inh
O=C(CSc1nc(O)c(C(c2ccccc2)c2ccccc2)c(=O)[nH]1)N1CCOCC1,-1%,-11%,2%,3%,0%
CC(=O)Nc1ccc(Sc2ccc([N+](=O)[O-])o2)cc1,u,20µM*,11%,-11%,u
Cc1c(O)ccc(/C=N/Nc2nc(-c3cccnc3)nc3ccccc23)c1O,4%,6.3µM*,-7%,-8%,u
CN(C)CCCn1c(=O)n(CCc2ccccc2)c(=O)c2c3c(sc21)CCCCC3,-1%,-8%,6%,4%,13%
O=C(NCc1ccccc1)c1c(Cl)nc(Cl)c(Cl)c1Cl,10µM*,-4%,-21%,1%,-31%
COc1ccccc1N(C)S(=O)(=O)c1ccc(C(=O)NNC(=O)c2ccccc2O)cc1,-1%,-43%,1%,0%,-23%
O=C(Nc1ccc2c(c1)CCCN2C(=O)c1cccs1)c1c(F)cccc1F,-1%,-5%,-10%,-2%,-10%
Cc1cc(C)c2ccc(NN)nc2c1O,1%,-4%,0%,-6%,-28%
COc1ccc(Cn2c(SCc3ccc(C)cc3)nc3cc(OC)c(OC)cc3c2=N)cc1Cl,8%,5.6µM*,u,u,u
Cc1cc(NC(=O)CCS(=O)(=O)c2ccc3c(c2)NC(=O)C(C)S3)ccc1Br (stereo unspecified),0%,-66%,12%,10%,11µM*
C/C(Cn1nnc([N+](=O)[O-])n1)=N\NC(=O)c1ccc(Cl)c(Cl)c1,1%,14µM*,u,-12%,10µM*
Oc1ccc(Cl)cc1C1C=C(c2ccc3c(c2)OCO3)NC(c2ccc(C(F)(F)F)cc2)N1 (stereo unspecified),x,-92%,16%,-1%,16µM*
CCCCn1c(SCC(=O)c2cc(OC)ccc2OC)nc2cc(S(N)(=O)=O)ccc21,-1%,-15%,21%,4%,-1%
COc1ccc(OC)c(C(=O)N(C[C@H]2CC[C@@H]([C@@H]3CC[C@H](CO)O3)O2)C(C(=O)NC(C)(C)C)c2ccc(-c3ccccc3)cc2)c1 (stereo partly specified),5%,-13%,26µM*,u,u
COc1cc(CCc2ccccc2)c(C(=O)O)c(O)c1CC=C(C)C,0%,-41%,u,-12%,u
O=C1Nc2cc(C(=O)NCCN3CCCCCC3)ccc2S/C1=C\c1ccccc1,-5%,14µM*,13%,-2%,u
CCc1ccc(CNc2ccc(N3CCN(C(C)=O)CC3)cc2)cc1,6%,-17%,16µM*,u,u
CN1/C(=C\C=N\O)C(C)(C)c2ccccc21,0%,-7%,-2%,0%,-18%
CCC1(C)Cc2c(sc3nnn(Cc4ccccc4Cl)c(=O)c23)CO1 (stereo unspecified),-1%,-25%,15µM*,-14%,0%
Cc1ccc(C(C)(C)C)cc1S(=O)(=O)N1CC(=O)Nc2ccccc21,2%,3%,26µM*,u,-8%
Cc1cccc(Cn2c(=O)n(CCCC(=O)NCc3ccccc3Cl)c(=O)c3ccccc32)c1,0%,-20%,10µM*,-18%,u
CCCCN(C)Cc1c(O)ccc2c(-c3ccccc3)cc(=O)oc12,0%,-22%,14%,19%,-23%
Cc1cccc(-n2cc(CNCCc3nc(C)cc(C)n3)c(-c3cccc(F)c3)n2)c1,-1%,-74%,-13%,-6%,11µM*
O=S1(=O)c2cccc3cccc(c23)N1Cc1nnc(-c2ccccc2Br)o1,4%,-48%,21µM*,-22%,-18%
CC1=NN(c2nc3ccccc3[nH]2)C(=O)C1Cc1ccccc1 (stereo unspecified),7%,15%,23µM*,-27%,u
SMILES,Nrf2 ARE act,HepG2 viability,Nrf2 inh,A549 viability,TGFb SMAD3 inh
Cc1cccc(NS(=O)(=O)c2ccc(C)c(C(=O)NCC(c3cccs3)N(C)C)c2)c1 (stereo unspecified),4%,-20%,7%,1%,-20%
CCOC(=O)N1CCN(C(=O)c2ccc3c(c2)N(Cc2cccc(Cl)c2)C(=O)c2ccccc2S3=O)CC1 (stereo unspecified),0%,-14%,21µM*,u,u
CCOC(=O)C1=C(CS(=O)(=O)c2ccc(C)cc2)NC(=O)NC1c1ccc(O)c(OC)c1 (stereo unspecified),0%,-2%,1%,-4%,5%
Cc1cc(=O)oc2cc(NC(=O)c3ccccc3Cl)ccc12,5µM*,-15%,23%,-2%,-1%
COc1ccc(CNS(=O)(=O)c2cc(C(=O)Nc3cc(Cl)cc(Cl)c3)ccc2F)cc1,-2%,10µM*,x,-3%,7.1µM*
CCC(C)Sc1ccc(-c2nc3cc(C)ccn3c2NC2CCCCC2)cc1 (stereo unspecified),1%,-30%,-24%,u,u
COc1ccc(-c2ccc(C(=O)Nc3cc(OC)c(OC)c(OC)c3)c3occc23)c(C)c1,0%,-15%,x,x,-5%
CC1=C(C(=O)Nc2cccc(F)c2)C2(CCCCC2)OC1=O,-1%,-25%,x,0%,-10%
COc1ccc(NC(=O)C2CCCN(S(=O)(=O)c3cccnc3)C2)cc1OC (stereo unspecified),0%,9%,-6%,1%,1%
CC(C(=O)N(C)C1CCS(=O)(=O)C1)N1C(=O)/C(=C/c2ccc(F)cc2)SC1=S (stereo unspecified),12%,-6%,u,-13%,u
Cc1ccc(-c2nc3cnccn3c2Nc2ccccc2)o1,1%,0%,3%,-5%,-18%
Cc1cc(C(=O)COC(=O)c2ccccc2O)c(C)n1CC1CCCO1 (stereo unspecified),-2%,-3%,u,0%,-7%
Cc1ccc(C(=O)N2CCCC(N3CCN(c4cccc(C(F)(F)F)c4)CC3)C2)s1 (stereo unspecified),-1%,-45%,0%,-5%,11µM*
CCc1ccc(Sc2cc(C(=O)NC(C)CC)c3ccccc3n2)cc1 (stereo unspecified),-1%,-24%,x,9%,-18%
O=C(Nc1c(C(=O)N2CCN(c3ccccc3F)CC2)oc2ccccc12)c1ccc(Br)o1,1%,-8%,23µM*,-9%,-24%
CC(C)c1ccc(NC(=O)c2cc(S(=O)(=O)NC3CCCCC3)ccc2F)cc1,-1%,13µM*,x,u,u
Cc1cc(=O)oc2cc(OCc3ccc(C(=O)N4CCN(c5ccccc5)CC4)cc3)ccc12,5%,-3%,18µM*,-8%,-3%
O=C(/C=C/c1ccccc1)CC(O)(c1ccccc1)C(F)(F)C(F)F (stereo unspecified),-3%,-84%,-8%,8%,13µM*
Cc1nc(-c2ccccc2)cc(N2CCCC2)n1,u,-2%,8%,-4%,6%
